According to PubChem BioAssay (NCI):
The panel holds about 79,000 compounds, 15% with a hit somewhere; the sample as a whole holds those more often. A number with no mark means an inactive call. Calls of active or inactive are those of the source. Cut-off read from the data, not from the text of the source: active = growth inhibition above about 70%; inactive = the rest.

Experiments:
[1] = NCI Yeast Anticancer Drug Screen. Data for the rad50 strain (AID 155);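 note: 0% = growth of vehicle-only cultures of the same strain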; conditions: S. cerevisiae rad50 strain growth inhibition; at 50.0 µM; active compounds read high
Method in brief: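 Vehicle-treated cultures provide the reference for the growth inhibition reported for compound-exposed, repair-deficient yeast.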

[2] = NCI Yeast Anticancer Drug Screen. Data for the mec2-1 strain (AID 157); conditions: S. cerevisiae mec2-1 strain, at 50.0 µM, active compounds read high
Method in brief: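 Vehicle-treated cultures served as reference for growth inhibition of compound-exposed mec2-1 yeast.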

[3] = NCI Yeast Anticancer Drug Screen. Data for the sgs1 mgt1 strain (AID 161);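 note: 0% = growth of cultures given vehicle only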; conditions: S. cerevisiae sgs1 mgt1 strain, at 50.0 µM, active compounds read high
Method in brief: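 Test agents were incubated with a DNA-repair-mutant yeast strain. Growth was then read and compared against vehicle-treated controls.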

[4] = NCI Yeast Anticancer Drug Screen. Data for the cln2 rad14 strain (AID 165);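 note: 0% = growth equal to vehicle treated cultures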; conditions: S. cerevisiae cln2 rad14 strain, at 50.0 µM, active compounds read high
Method in brief: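 Each compound was tested on cln2 rad14 yeast. Inhibition of growth was calculated against vehicle-exposed controls.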

[5] = NCI Yeast Anticancer Drug Screen. Data for the bub3 strain (AID 167); conditions: S. cerevisiae bub3 mutant strain, at 50.0 µM, active compounds read high
Method in brief: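 Mutant yeast screening strain plus compound; vehicle-treated cultures serve as the 0% inhibition reference.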

[6] = NCI Yeast Anticancer Drug Screen. Data for the mlh1 rad18 strain (AID 175); conditions: S. cerevisiae mlh1 rad18 strain growth inhibition; at 50.0 µM; active compounds read high
Method in brief: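 Vehicle-treated cultures served as the reference for growth inhibition in a yeast strain carrying DNA damage repair alterations exposed to each compound.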

| Structure (SMILES) | growth inhibition [1] | growth inhibition [2] | growth inhibition [3] | growth inhibition [4] | growth inhibition [5] | growth inhibition [6] |
| --- | --- | --- | --- | --- | --- | --- |
| CC(=O)NC1=C/C(=C/COC(C)=O)OC1=O | 22.6% | -9.9% | 11.8% | -57% | 5.8% | 8.75% |
| CC1(C)C/C(=C\c2ccc([N+](=O)[O-])cc2)C(=O)c2ccccc21 | 80.3% (active) | 71.7% (active) | 77.5% (active) | 40.3% | 76.5% (active) | 89% (active) |
| CC(=O)OCC(=O)C1(O)CCC2C3CCC4CC(=O)CCC4(C)C3C(=O)CC21C (stereo unspecified) | -3.65% | -5.65% | -11.8% | 20.2% | 3.7% | 9.4% |
| COC(=O)c1ccccc1S(=O)(=O)NC(C)C | 10.8% | -1.15% | 16.9% | 11.8% | -4.7% | 25.8% |
| O=NC(C[N+](=O)[O-])c1ccccc1 (stereo unspecified) | 4.6% | -21.9% | 2.7% | -40.7% | 6.55% | -24.4% |
| COc1ccc(C(CC(=O)c2ccccc2)SCCN2CCOCC2)cc1 (stereo unspecified) | 4.25% | 0.85% | 5.2% | -43.6% | 53.5% | 3.6% |
| Cc1ccccc1NC(=O)C(=O)C(C#N)c1ccc(Cl)cc1Cl (stereo unspecified) | -19.3% | 6% | 24.8% | -19.6% | 7.3% | 19.9% |
| Cc1ncc(CO)c(/C=N/NC(N)=S)c1O | 3.3% | -13.9% | 3.7% | -34.9% | 0.05% | 13.6% |
| COc1cc(C=Nc2ccc(Cl)cc2)ccc1O | -35.9% | -25.9% | -19.1% | -20.6% | -24.9% | -43.3% |
| COC(=O)C1(C(=O)OC)CC(=O)c2c(OC(=O)c3cccc(OC)c3C#N)ccc(OC(=O)c3cccc(OC)c3C#N)c2C1 | 1.05% | 3.95% | -11.5% | -4.35% | 0.05% | 16.9% |
| CCOC(=O)C1OC1(C)CC (stereo unspecified) | 4.1% | 1% | 10.3% | -5.85% | -5.25% | -21.4% |
| N=C1C(O)C2(I)c3ccccc3N3C(=N)C(O)C4c5ccccc5N1C4C32 (stereo unspecified) | 5.55% | 2.85% | -38.5% | -5.8% | -29.4% | 8.95% |
| O=C(O)Cn1ccc(=O)c2cc([N+](=O)[O-])ccc21 | 41% | 15.4% | -11.1% | 12.7% | 24.9% | -49% |
| Cc1ccc(N(CN2C(=O)CCC2=O)CS(=O)(=O)c2ccc(C)cc2)cc1 | -1.85% | -8.6% | -9.15% | 21.4% | -5.65% | 0.8% |
| COC(=O)C(Cc1ccccc1)NC(=O)C1CSC(C)(C)N1C=O (stereo unspecified) | 3.25% | 16.4% | 21.6% | 3.05% | 22.8% | -20.4% |
| CC(C)(C)OC(=O)NC(Cc1ccccc1)NC(=O)NC(=O)OCc1ccccc1 (stereo unspecified) | -25.3% | -9.85% | -6.45% | -0.65% | -13.8% | -27.1% |
| CC(C)(C)OC(=O)Cc1c[nH]c2ccccc12 | -38.2% | -27.1% | -9.45% | -19.1% | -27.6% | -41.1% |
| CN1C(=O)CC(c2ccc(Cl)cc2)C1=O (stereo unspecified) | 21.4% | 21.4% | -0.65% | 2.5% | -3.75% | 2.65% |

| Structure (SMILES) | growth inhibition [1] | growth inhibition [2] | growth inhibition [3] | growth inhibition [4] | growth inhibition [5] | growth inhibition [6] |
| --- | --- | --- | --- | --- | --- | --- |
| CCCC(=O)Nc1ccccc1 | 18.1% | -15.8% | 8.75% | 7% | -4.75% | 19.6% |
| CCC/C(=N/NC(N)=O)C1=CCCCC1 | 0.45% | -5.45% | -2.6% | -28.4% | -18.9% | 3.4% |
| CC(O)CN=Cc1ccccc1 (stereo unspecified) | -16.6% | 21.9% | -11.2% | -41.4% | -11.5% | -18.8% |
| O=P(CCC(CC(F)(F)C(F)(F)C(F)(F)C(F)(F)C(F)(F)C(F)(F)C(F)(F)F)P(=O)(N1CC1)N1CC1)(N1CC1)N1CC1 (stereo unspecified) | 5.1% | 3.5% | -1.6% | -5.1% | -0.35% | 2.35% |
| Nc1c(S(=O)(=O)O)cc(S(=O)(=O)O)c2ccc(N=Nc3ccccc3)c(O)c12 | 7.15% | 0.9% | -10.8% | -3.05% | -8.7% | -15.7% |
| O=C1c2cccc3c([N+](=O)[O-])ccc(c23)C(=O)N1CCc1ccccn1 | 24.9% | 19.2% | 45.5% | 1.95% | 17.9% | 26.6% |
| Cc1ccc(NC(=O)Oc2ccc(Cl)cc2Cl)cc1NC(=O)Oc1ccc(Cl)cc1Cl | -20.1% | -1.15% | -13.3% | -13.1% | -3.2% | -42.7% |
| COc1cc(C(=O)NO)c(Br)c(OC)c1OC | -3.5% | 9.5% | -4.35% | -5.6% | -7.2% | -3.7% |
| CCOC(=O)c1ccc(NC(=O)c2cccc(Cl)c2)cc1 | 0.1% | -6.85% | -4.25% | -5.45% | 9.5% | 1.25% |
| Cc1ccc2nc(-c3ccc(Cl)cc3Cl)oc(=O)c2c1 | -9.35% | 3.8% | 20.4% | -12.8% | 20.6% | -7.15% |
| Oc1c(Br)cc(Br)cc1/C=N/c1nc(-c2ccccc2)cs1 | 98.5% (active) | 92.1% (active) | 99% (active) | 92.5% (active) | 97.4% (active) | 99% (active) |
| Cn1c2ccccc2c(=O)c2cc(NC(=O)CCCCCCCC(=O)Nc3ccc4c(c3)c(=O)c3ccccc3n4C)ccc21 | -10.7% | -12.8% | -10.7% | -12.6% | -27.2% | -1.45% |
| Nc1nc2c(c(=O)[nH]1)C(c1ccccc1)C(c1ccccc1)C2 (stereo unspecified) | -2.85% | -8.65% | 3.8% | -27.4% | -9.5% | 0.15% |
| COC(=O)C(CC(=O)C=[N+]=[N-])NC(=O)C(Cl)Cl (stereo unspecified) | -2.4% | -8.9% | -4.7% | -15.9% | 9.3% | -8.95% |
| c1ccc(-c2ccccc2NC2=NCCO2)cc1 | 6.55% | -2.8% | 2.2% | -25.1% | 11.4% | 5.7% |
| O=C1c2ccccc2C(=O)N1n1c(Cc2ccccc2)n[nH]c1=O | -16.1% | -28.2% | -41.5% | -10.8% | -16.5% | -16.2% |
| CCCCCCCCCCCC(=O)N(C)CCS(=O)(=O)O | 6.2% | -28.8% | 4.55% | 13.1% | -20.6% | 8.45% |
| O=C1NC(=O)C2(CCC(O)C2)c2cc[n+]([O-])cc21 (stereo unspecified) | -8.55% | -41.4% | -13.6% | 8.25% | -25.6% | -83.8% |
